High-throughput results: PubChem BioAssay, National Center for Advancing Translational Sciences (NCATS)
hERG WT inh = blocks the wildtype human KCNH2 potassium channel | Q12809 | U2OS, BacMam KCNH2, thallium flux FluxOr; stronger effect = lower value | activity change, % at 1.84 µM | 0.37% of 340,000 active;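 active = maximum activity change below -70%; inconclusive = maximum activity change between -70% and -50%; inactive = maximum activity change above -50%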; note: % is set by controls: 0 for no effect and ±100 for the full control effect
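U2OS cells were transduced with wild-type KCNH2 virus (2.03 x 10^8 / mL) for 4 h at room temperature, then cultured overnight at 37 C. Thallium flux was read with FluxOr dye. Rate constants were normalized to DMSO controls.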
TRPV1 PAM = enhances activation of the human vanilloid receptor TRPV1; TRPV1-expressing cells, Fluo-8 calcium influx, capsaicin EC20 potentiation; potentiation, % at 8.33 µM; 0.02% of 320,000 active; AID 540277; in the data active = potentiation above about 80%; inconclusive = between about 30% and that limit; note: 0% is about no effect
Target sequence (Q8NER1 whole entry, looked up): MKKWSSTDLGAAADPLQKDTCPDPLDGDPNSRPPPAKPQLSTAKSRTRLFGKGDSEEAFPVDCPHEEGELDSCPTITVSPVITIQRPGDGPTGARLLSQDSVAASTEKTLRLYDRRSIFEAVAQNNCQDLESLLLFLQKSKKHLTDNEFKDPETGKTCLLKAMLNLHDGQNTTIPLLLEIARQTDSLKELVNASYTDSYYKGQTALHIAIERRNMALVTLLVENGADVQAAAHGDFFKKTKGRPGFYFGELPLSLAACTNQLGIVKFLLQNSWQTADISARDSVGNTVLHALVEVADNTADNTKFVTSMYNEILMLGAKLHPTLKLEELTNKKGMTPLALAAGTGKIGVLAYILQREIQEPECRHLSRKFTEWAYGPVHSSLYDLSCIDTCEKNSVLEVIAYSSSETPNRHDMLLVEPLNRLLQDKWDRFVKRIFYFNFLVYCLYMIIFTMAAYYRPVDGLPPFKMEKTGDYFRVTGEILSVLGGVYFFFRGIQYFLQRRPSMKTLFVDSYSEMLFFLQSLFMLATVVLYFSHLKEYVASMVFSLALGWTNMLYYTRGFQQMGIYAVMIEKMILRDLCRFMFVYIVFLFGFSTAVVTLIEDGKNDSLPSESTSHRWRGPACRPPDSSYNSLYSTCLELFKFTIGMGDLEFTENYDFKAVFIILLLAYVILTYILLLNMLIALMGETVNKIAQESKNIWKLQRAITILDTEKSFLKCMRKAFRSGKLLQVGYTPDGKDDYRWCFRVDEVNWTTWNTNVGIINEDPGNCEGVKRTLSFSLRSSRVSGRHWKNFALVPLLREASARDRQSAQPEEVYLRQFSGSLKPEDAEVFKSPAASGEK
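TRPV1-expressing cells were cultured overnight at 35.5C and loaded with Fluo-8 calcium dye for 40 to 90 min at room temperature. After a 10 s baseline, compound was added and calcium influx was read kinetically for 3 min (ex 480/em 520 nm).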
MBNL1 CUG block = blocks human MBNL1 binding to CUG repeat RNA; Q9NR56; TR-FRET MBNL1-His/biotin-(CUG)12 binding, 665/545 ratio; Potency, µM (highest dose often 57.5 µM), for inactives: at the highest dose activity change, negative = inhibition, actives largely listed as inhibitors; 0.036% of 280,000 active; AID 2675; active = well fitted inhibition curve with a large enough effect in the signal ratio, with a control signal flat, not every such curve was filed as active; inconclusive = small, poorly fitted or top-dose-only effect, or effect the other way, or a change in a side signal; inactive = no such curve, though single readings can be large or run the other way; the % refers to the signal ratio; note: potency is the fitted concentration of half-maximal effect; % is set by controls: 0 for no effect and ±100 for the full control effect
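His-tagged MBNL1 binding to biotinylated (CUG)12 RNA was measured by TR-FRET using terbium anti-His antibody (0.055 ng/ul final) and streptavidin-XL665 (5 nM final). Compounds were titrated 92 nM to 58 uM; 60 min at room temperature.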
KCNH2 3.1 block = inhibitors of human KCNH2 3.1 potassium channel isoform; U2OS KCNH2 3.1, thallium flux FluxOr; stronger effect = lower value; activity change, % (tested at about 1.8 µM); 0.95% of 340,000 active; AID 720553;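 active = maximum activity change below -70%; inconclusive = maximum activity change from -70% to -50%; inactive = maximum activity change above -50%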;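 note: thallium influx rate constant from kinetic fluorescence after stimulation buffer; % is set by controls: 0 for no effect and ±100 for the full control effect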
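Kinetic fluorescence (2 min after stimulation buffer) measures Tl+ influx through KCNH2 3.1 expressed by viral transduction in U2OS cells; the rate constant is normalized against DMSO controls serving as positive and negative references.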
TRPV1 ag = agonists of human vanilloid receptor 1 (TRPV1); Q8NER1; TRPV1-expressing cells, Fluo-8 calcium influx, agonist mode; 0.19% of 320,000 active; activation, % at 8.33 µM; in the data active = activation above about 80%; inconclusive = between about 30% and that limit; note: 0% is about no effect
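Cells expressing TRPV1 were dye-loaded with Fluo-8 and read kinetically: 10 s baseline, 3 min after compound (agonist portion), then 2 min after EC20 capsaicin (allosteric enhancer portion). Calcium-bound dye fluorescence at 480/520 nm.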
* = called active by the depositor; ? = inconclusive; nt = not tested or not shown; [ ] = another dose, or the depositor's remark. The list is not random: actives were taken first. Their share in the collection is about 1.3%.

SMILES	hERG WT inh	TRPV1 PAM	MBNL1 CUG block	KCNH2 3.1 block	TRPV1 ag
C[C@H](NC(=O)c1nc[nH]c1C(=O)N[C@@H](Cc1ccccc1)C(=O)OC(C)(C)C)C(=O)OC(C)(C)C	-0.1	-25.0	-6.6%	-22.8	?
Cc1c(C(=O)Nc2cccc([N+](=O)[O-])c2)cnn1-c1ccccc1	4.8	-10.4	?	4.5	103.1*
CC(C)CN1CCC(=O)N([C@H](COc2ccccc2)c2ccccc2)CC1	-42.8	-13.1	-8.0%	-99.6*	?
Cc1cccc2c1-c1sc(C(=O)N3CCCCC3)cc1CO2	-5.8	2.3	12.2%	-1.3	88.0*
CCOC(=O)N1CCN(C(=O)/C(=C/c2ccc(Br)cc2)NC(=O)c2ccc(OC)cc2)CC1	-46.9	-1.3	9.5%	?	0.0
Cc1cc(Br)ccc1NC(=O)c1sc2ncnc(N3CCN(c4ccccn4)CC3)c2c1C	-106.5*	5.2	23.9%	-110.3*	5.2
CC(C)N(Cc1ccccc1)C(=O)CN1C(=O)NC(Cc2ccccc2)(c2ccccc2)C1=O (configuration not stated)	-5.3	-3.5	6.9%	-1.2	3.2
CCSc1ccc(-c2cccc([N+](=O)[O-])c2)nn1	2.4	4.1	?	7.4	26.8
COc1cc(OC)c(NC(=S)NCc2ccc(F)cc2)cc1Cl	-27.8	1.7	-4.9%	-106.5*	-3.1
CCN(CC)CC#CCC(OC)(c1ccccc1)c1ccccc1	7.7	0.0	5.1%	-6.3	4.3
COc1cc([N+](=O)[O-])ccc1NC(=O)NCC1CCN(Cc2ccc(Cl)cc2)CC1	-107.0*	-32.3	?	-102.1*	?
CSc1ccc(C(=O)NC2CCSc3ccccc32)cc1 (configuration not stated)	21.9	-14.8	8.0%	-27.1	22.1
CN(CC(=O)Nc1ccccc1Br)C(=O)c1ccncc1	1.8	3.9	-4.7%	-104.6*	-9.1
O=S(=O)(c1ccc(Cl)nc1)N1CCc2ccccc21	-110.7*	7.2	-2.7%	-22.1	-11.5
CCN(CC)CCCN(C(=O)c1cccc(C)c1)c1nc(-c2ccc(OC)cc2)cs1	-80.8*	-26.0	0.5%	-72.7*	4.8
Cc1ccc(/C=C/C(=O)NCCCN2CCN(CCCNC(=O)/C=C/c3ccc(C)o3)CC2)o1	-1.6	0.2	25.1%	-76.4*	-0.8
O=C(Nc1ccc2nc3n(c(=O)c2c1)CCCCC3)C(=O)N1CCN(c2ccc(F)cc2)CC1	0.2	12.7	-1.3%	-24.0	-0.5
CC(=O)NNS(=O)(=O)c1ccc(-c2cc(C(F)(F)F)n(C)n2)s1	11.5	-3.6	nt	9.1	0.0
COc1ccc(C(=O)CNc2cccc(F)c2)cc1	1.9	8.3	2.4%	-90.9*	2.8
COC(=O)c1ccc(C(=O)Nc2ccc3c(c2)C(=O)NC3=O)cc1	11.9	-17.0	2.5%	-95.9*	21.0
CC(NS(=O)(=O)c1cc2c3c(c1)CCC(=O)N3CCC2)c1ccccc1 (configuration not stated)	29.5	-8.0	nt	-9.6	2.1
O=C(CN1CCCCCC1)Nc1ccc(F)c(F)c1	0.0	8.0	-3.8%	4.2	0.6
CNC(=O)COC(=O)c1cc(-c2ccccc2)nn1-c1ccccc1	1.1	-7.6	nt	38.5	?
O=C(CCc1nc(-c2ccccc2)no1)NCCc1ccccc1	-0.6	4.2	6.3%	-90.1*	7.0
O=C(O)/C=C\c1cccc(-n2nnnc2SCc2ccccc2F)c1	2.5	3.3	1.2%	-13.7	-1.6
SMILES	hERG WT inh	TRPV1 PAM	MBNL1 CUG block	KCNH2 3.1 block	TRPV1 ag
O=C(Nc1cccc(S(=O)(=O)N2CCCCCC2)c1)c1ccc2c(c1)OCO2	-24.4	5.5	nt	-83.9*	?
Cc1ccc(NC(=O)c2ccc(NCCN)c([N+](=O)[O-])c2)cc1	8.8	1.7	?	-2.6	6.2
COCCN(C(=O)COC(=O)C1CC1C)c1c(N)n(Cc2ccccc2)c(=O)[nH]c1=O (configuration not stated)	8.5	-1.3	nt	1.2	1.0
COc1ccc(Br)cc1CN(C)CC(O)COc1ccc(Br)cc1 (configuration not stated)	-18.2	18.5	5.2%	-74.7*	-1.5
Clc1cccc(CNCCCSc2ncccn2)c1Cl	-9.4	-0.1	-0.5%	-94.2*	0.3
CCNC(=S)N(Cc1c(C)noc1C)c1ccccc1	-7.6	24.7	-19.9%	6.9	-3.6
CC(C)CCn1cnc2c(cnn2-c2ccc(F)cc2)c1=O	-181.2*	-6.7	6.2%	-136.7*	17.7
CN(CCOc1ccc(Br)cc1)CC(O)COc1ccc(C#N)cc1 (configuration not stated)	-113.0*	-14.6	-2.8%	-119.6*	11.7
CN(C)CCNC(=O)/C(=C/c1ccc(-c2ccc(Cl)cc2)o1)NC(=O)c1ccccc1	-6.6	3.3	?	-91.2*	5.2
CN(CC(=O)Nc1ccc(F)c(F)c1F)C(=O)c1nn(Cc2ccccc2)c(=O)c2ccccc12	5.4	nt	nt	-26.7	nt
CN1CCN(/N=C/c2ccc(N(C)c3ccccc3)cc2)CC1	-2.3	2.4	11.4%	3.2	10.1
Cc1cc(C(=O)Nc2ccc([N+](=O)[O-])cn2)cs1	-2.6	-35.6	?	10.3	82.5*
CCN(CC)CCCN(C(=O)c1ccc(Br)cc1)c1nc(-c2ccc(OC)cc2)cs1	-135.2*	4.3	-12.1%	-109.3*	-1.5
CCOC(=O)[C@H]1[C@H]2COc3ccc(C)cc3[C@@H]2N2C(=O)c3cc(F)ccc3NC(=O)[C@@]12C	nt	18.0	nt	nt	91.3*
Cc1sc2ncnc(NCC3(N4CCOCC4)CCCCC3)c2c1C	-18.6	-2.3	-21.8%	-72.3*	-2.2
Cc1nnsc1C(=O)NC1CCCc2c1cnn2-c1ccc(C(C)(C)C)cc1 (configuration not stated)	-10.9	3.3	-0.3%	-12.8	85.2*
O=C(c1ccc(NC(=O)C2(c3ccccc3)CCOCC2)cc1)N1CCOCC1	7.0	11.0	-5.5%	7.3	-1.4
C[C@H](CO)N1C[C@H](C)[C@@H](CN(C)S(=O)(=O)c2ccccc2)Oc2ccc(NC(=O)Cn3cnnn3)cc2C1=O	-5.4	nt	nt	-92.4*	nt
NC(=O)c1ccc(NC(=O)CCN=C2NS(=O)(=O)c3ccccc32)cc1	3.5	5.5	nt	-10.1	0.2
Cc1ccc2c(c1)Sc1c(ccc3ccccc13)N2	1.3	nt	nt	-0.8	nt
Cc1cc(NC(=O)c2cccc(S(=O)(=O)N3CCCCC3)c2)no1	-5.3	-21.7	-5.9%	2.7	21.0
